Bioassay records deposited in PubChem BioAssay by several laboratories.
Bim-Bcl-W = inhibitors of Bim binding to Bcl-W, primary screen, biochemical, multiplexed, bead-based flow cytometry | Bcl-2-like protein 2 (Homo sapiens), Q92843 | Bim peptide-Bcl-W binding | inhibition, % at 10 µM | 190,000 tested, 0.02% active;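 note: 0% = bound tracer without compound and 100% = peptide blocker; higher means less fluorescent Bim peptide bound to Bcl-W beads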
Target sequence (Q92843 whole entry, looked up): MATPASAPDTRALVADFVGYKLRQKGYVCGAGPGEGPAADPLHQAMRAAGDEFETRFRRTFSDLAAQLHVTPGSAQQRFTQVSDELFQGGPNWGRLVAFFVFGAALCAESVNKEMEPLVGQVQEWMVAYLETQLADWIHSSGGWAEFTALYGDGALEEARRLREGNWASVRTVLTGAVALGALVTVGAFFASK
Furin inh = human furin inhibitors, primary screen, biochemical, fluorescence intensity; AID 463115, 2010; purified furin, fluorogenic substrate cleavage; inhibition, % at 20 µM or 30 µM; 220,000 tested, 0.061% active; P09958; in the data active = inhibition above about 25%
Bim-Bfl-1 = inhibitors of Bim binding to Bfl-1, primary screen, biochemical, multiplexed, bead-based flow cytometry; Bcl-2-related protein A1 (Homo sapiens), Q16548; Bim-Bfl-1 binding inhibition; inhibition, % at 10 µM; 190,000 tested, 0.12% active;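 note: 0% = wells without compound plus tracer and 100% = blocker peptide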
Target sequence (Q16548 whole entry, looked up): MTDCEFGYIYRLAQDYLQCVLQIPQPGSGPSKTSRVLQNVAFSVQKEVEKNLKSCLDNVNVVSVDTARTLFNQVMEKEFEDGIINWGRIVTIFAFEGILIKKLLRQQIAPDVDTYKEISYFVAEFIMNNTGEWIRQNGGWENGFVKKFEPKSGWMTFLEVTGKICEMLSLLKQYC
Bim-Bcl-XL = inhibitors of Bim-Bcl-XL binding, primary screen, biochemical, multiplexed, bead flow cytometry, human Bcl-XL; Bcl-2-like protein 1 (Homo sapiens), Q07817; 190,000 tested, 0.04% active; Bim peptide-Bcl-XL binding, fluorescence; inhibition, % at 10 µM
Target sequence (Q07817 whole entry, looked up): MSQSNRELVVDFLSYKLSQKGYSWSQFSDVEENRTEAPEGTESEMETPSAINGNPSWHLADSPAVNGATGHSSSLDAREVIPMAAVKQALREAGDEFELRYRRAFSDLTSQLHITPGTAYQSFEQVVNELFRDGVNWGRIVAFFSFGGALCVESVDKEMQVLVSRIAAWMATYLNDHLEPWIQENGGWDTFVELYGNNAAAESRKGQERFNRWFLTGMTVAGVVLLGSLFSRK
Bcl-2 Bim block = inhibitors of Bim-Bcl-2 binding, primary screen, biochemical, multiplexed, human Bcl-2 family; inhibition, % at 10 µM; 190,000 tested, 0.06% active; Apoptosis regulator Bcl-2 (Homo sapiens), P10415; Bead-based flow cytometry, Bim peptide-Bcl-2 binding; in the data active = inhibition above about 40%;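 note: 0% = no compound wells with probe peptide and 100% = reference peptide inhibitor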
Bim-Bcl-B = inhibitors of Bim-Bcl-B binding, primary screen, biochemical, multiplexed, human Bcl-2 family | AID 951, 2007 | 190,000 tested, 0.073% active | Bcl-2-like protein 10 (Homo sapiens), Q9HD36 | inhibition, % at 10 µM | bead-based flow cytometry, Bim peptide-Bcl-B binding;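 note: 0% = tracer peptide without compound and 100% = reference inhibitor peptide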
* = called active by the depositor; . = no result shown. A selection: hits, their analogues and other compounds. The true share with any hit is near 0.21%. Cut-off read from the data, not from the text of the source, unless noted: active = inhibition above about 40%.

SMILES | Bim-Bcl-W | Furin inh | Bim-Bfl-1 | Bim-Bcl-XL | Bcl-2 Bim block | Bim-Bcl-B
CC1(C)CC(=O)C(/C=N/n2cnc3ccccc3c2=O)=C(O)C1 | -4 | 79* | -3 | -3 | -3 | -4
CC1CCN(CCNC(=S)Nc2ccc(Cl)cc2)CC1 | -4 | -29 | -3 | -5 | -3 | -18
CC(=O)OC1C(N2CCCCC2)c2c(ccc(/C=C/C(=O)N3CCCCC3)c2O)OC1(C)C (centres undefined) | -9 | -9 | -3 | -2 | -5 | -6
CN(C1CCCCC1)S(=O)(=O)c1ccc(-c2ccccn2)s1 | . | -2 | . | . | . | .
COc1ccc(N2C(=O)c3ccccc3C2=O)cc1 | -4 | -30 | -6 | -4 | -2 | -5
Nc1c(C(=O)NCC2CCCO2)sc2nc3c(c(-c4ccco4)c12)CC/C3=C\c1ccco1 (centres undefined) | 33 | -6 | 38 | 37 | 65* | 52*
COc1cccc(-n2nnc3c(=O)n(Cc4ccccc4Cl)cnc32)c1 | 0 | 28* | -1 | -4 | 1 | -3
CCCCn1c(CCC(=O)O)nc2cc(S(=O)(=O)N(CC)CC)ccc21 | . | -28 | . | . | . | .
O=C(CSc1nnc(SCc2ccc(Cl)cc2)s1)N/N=C/c1ccccc1C(=O)O | . | -18 | . | . | . | .
O=C(COc1ccc(Cl)cc1Cl)NC(=O)N1CCOCC1 | -2 | 36* | -2 | 0 | 0 | -2
O=C(NCCCO)c1ccc2nc(-c3ccco3)c(-c3ccco3)nc2c1 | 29 | -18 | 52* | 12 | 22 | 3
Cc1nc2ncccn2c1-c1csc(Nc2ccc(O)cc2)n1 | 35 | -29 | 19 | 62* | 13 | 33
O=C(Nc1ccccc1)c1ccc2nc(-c3ccco3)c(-c3ccco3)nc2c1 | 27 | -7 | 45* | 8 | 15 | 5
C=CCN(C(=O)CSc1nc2c(sc3ccccc32)c(=O)n1CCN(CC)CC)c1ccccc1 | 0 | -29 | -5 | -4 | -6 | -7
O=[N+]([O-])c1cc(Cl)ccc1N1CCCC1 | 0 | -24 | -9 | 0 | -2 | -2
O=[N+]([O-])c1ccc(-c2cnc(SCc3ccccc3Cl)[nH]2)cc1 | 12 | 5 | 59* | 14 | 80* | 81*
COc1cc(C=Nc2cccc(C)c2)c(O)c([N+](=O)[O-])c1 | 23 | 2 | 42* | 30 | 44* | 58*
CCN1/C(=C/c2ccc3cc(C)ccc3[n+]2CC)Sc2cc(C)c(C)cc21 | 14 | -21 | 39 | 19 | 40* | -26
COC(=O)c1c(C(=O)OC)c2cccc3cc(-c4ccccc4)c4ccc1c4n32 | 34 | -9 | 44* | 4 | 15 | -8
Clc1ccc2c(N/N=C/c3ccccc3Br)ccnc2c1 | 16 | 1 | 43* | -4 | 28 | 33
CCN(CC)c1ccc2c(c1)CCCN2 | 49* | -3 | 62* | 15 | 41* | 28
COc1ccc(S(=O)(=O)N2CCc3ccccc32)cc1C(=O)NCCc1ccccn1 | -10 | -35 | -11 | -12 | -8 | -18
CN(C)/C=C/C(=O)c1ccc(C(F)(F)F)cc1F | 23 | -4 | 22 | 94* | 74* | 89*
OC1C2CN3CCN(C2)CC1(Cc1ccccc1)C3 (centres undefined) | -2 | 30* | -4 | -10 | 13 | -5
CCCCCc1nnc(NC(=O)C2CCCO2)s1 (centres undefined) | 0 | 34* | -8 | -13 | -10 | -10
SMILES | Bim-Bcl-W | Furin inh | Bim-Bfl-1 | Bim-Bcl-XL | Bcl-2 Bim block | Bim-Bcl-B
COc1ccccc1NC(=O)c1ccc(COc2ccccc2OC)o1 | 0 | 1 | 0 | -1 | 0 | 0
COc1ccc(N2CCN(C(c3ccc4ncccc4c3)c3nnnn3C(C)C)CC2)cc1 (centres undefined) | . | -19 | . | . | . | .
CC(=O)c1cn(Cc2ccccc2)c(=O)n(Cc2ccc(F)cc2)c1=O | 0 | -19 | -7 | -4 | 0 | -7
Cc1nc2cc(NC(=O)N3CCN(c4ccccn4)CC3)ccc2o1 | 4 | -21 | 2 | 4 | 7 | 3
Cc1nnc(NC(=O)C2CCCO2)s1 (centres undefined) | -1 | -18 | 4 | -7 | 0 | -23
COc1ccc(S(=O)(=O)Nc2cc(C(C)C)c(O)cc2C)cc1 | -1 | 30* | -15 | -4 | -12 | -8
O=C(Nc1ccc2nc(-c3ccco3)c(-c3ccco3)nc2c1)N1CCN(c2ccccn2)CC1 | 28 | 0 | 53* | 12 | 25 | 1
O=C(NC1CCCC1)C(=O)N(Cc1cccnc1)C(C(=O)NCC1CCCO1)c1ccco1 (centres undefined) | -1 | -12 | -4 | 0 | -1 | -2
COC(=O)Cc1cc(=O)[nH]c(Nc2nc3ccccc3o2)n1 | 13 | 7 | 64* | 4 | -5 | -2
c1ccc(Cn2c3ccccc3c3nnc(SCCN4CCCCC4)nc32)cc1 | . | 0 | . | . | . | .
Cc1nn2c3ccccc3nc2n(Cc2ccccc2)c1=O | . | 26* | . | . | . | .
C(=N\Nc1nc2ccccc2[nH]1)/c1ccncc1 | 0 | -11 | -2 | 0 | 1 | 4
CCNCc1ccccc1OCc1ccccc1 | -2 | -27 | -3 | 1 | 0 | -2
Cc1ccc(-c2cc(-c3ccccc3)c(C#N)c(N)n2)o1 | 6 | -61 | 42* | 0 | 4 | 2
COCCN=c1scc(-c2cccs2)n1/N=C/c1ccc(O)c(O)c1O | 21 | -8 | 40* | 6 | 21 | 0
CCOC(=O)c1c(/N=C/C2=C(O)CCCC2=O)sc(C)c1C | -5 | 28* | -13 | -5 | -7 | -10
COCCN=c1scc(-c2ccccc2)n1/N=C/c1c[nH]c2ccccc12 | -6 | -12 | -15 | -10 | -8 | -13
Cc1ccc(S(=O)(=O)N2CCCCC2)cc1NC(=O)COC(=O)Cc1ccc(Cl)cc1 | 0 | -9 | 0 | -1 | -1 | -9
Cn1c(N)c(C(=O)COC(=O)COc2ccc3ccccc3c2)c(=O)n(C)c1=O | -4 | -14 | -7 | -2 | -1 | -7
O=C(NCCO)Nc1ccc2nc(-c3ccco3)c(-c3ccco3)nc2c1 | 19 | 4 | 43* | 13 | 29 | 8
Cc1ccc(S(=O)(=O)N2CCCCC2)cc1NC(=O)COC(=O)c1ccccc1F | 8 | -13 | 48* | 11 | 78* | 74*
O=C(O)c1cc(-c2ccc(/C=C3/SC(=S)N(Cc4ccccc4)C3=O)o2)ccc1Cl | 10 | 3 | 20 | 11 | 24 | -19
CCN1/C(=C/c2ccc3cc(C)ccc3[n+]2CC)Sc2ccccc21 | 5 | 25 | 14 | 13 | 15 | -22
